High-throughput results: PubChem, several laboratories
aSyn UTR inh – MLPCN primary screen, SNCA 5' untranslated region. alpha-synuclein 5'UTR reporter, inhibitor activity. inhibition, % (tested at 7.5 µM). 300,000 tested, 0.82% active; in the data active = inhibition above about 60%; inconclusive = no clear call, values can overlap the other calls;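 note: H4 neuroglioblastoma cells stably carrying SNCA 5'UTR luciferase fusion; 0% = DMSO wells and 100% = positive control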
Ba/F3 V617F tox – loss of viability in JAK2V617F-driven Ba/F3 cells; Ba/F3 EpoR-JAK2V617F viability, ATP luminescence; inhibition, % at 5.6 µM; 220,000 tested, 1.1% active; AID 1446;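 active = inhibition above the campaign mean plus 3 SD over all tested compounds, cut at about 24% in these data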;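 note: cytokine-independent growth of Ba/F3 cells driven by EpoR plus mutant JAK2; 0% = DMSO-treated cells and 100% = JAK inhibitor I control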
KLF5 inhibitor – kruppel-like factor 5 inhibition; DLD-1 KLF5 promoter-luciferase reporter, luminescence; inhibition, % at 5 µM; 290,000 tested, 0.23% active; AID 1700;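 active = inhibition above a per-plate limit of that plate's mean compound inhibition plus 3 SD, cut at about 60% in these data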;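 note: 0% = DMSO wells and 100% = LY294002 at 200 µM; higher means less KLF5 promoter-driven luciferase light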
APP 5UTR inh – APP translation inhibition; 190,000 tested, 0.82% active; inhibition, % at 2 µM; SH-SY5Y APP 5'UTR-luciferase reporter, luminescence;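 active = inhibition above a set limit, derived from the sample mean plus 3 SD, cut at about 45% in these data; inconclusive = one replicate passes the limit while the other fails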
BaF3 tox – reduces parental Ba/F3 cell viability, JAK2V617F counter-screen; 220,000 tested, 1.1% active; CellTiter-Glo ATP luminescence; inhibition, % at 5.6 µM;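 active = inhibition above a per-campaign cutoff, the mean inhibition of all tested compounds plus 3 SD, cut at about 27% in these data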;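 note: 0% = DMSO wells and 100% = JAK Inhibitor I control wells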
IEC-6 cytotox – kills IEC-6 intestinal cells in KLF5 counter-screen | IEC-6 cytotoxicity, luminescence viability | inhibition, % at 5 µM | 290,000 tested, 0.78% active | AID 1825;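 note: 0% = plate median of test compound wells and 100% = cytotoxic reference compound wells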
IEC-6 cytotox cf – IEC-6 cytotoxicity, confirmation assay; shares compounds with IEC-6 cytotox; IEC-6 rat intestinal epithelial viability, luminescence; inhibition, % at 5 µM; 1,900 tested, 63% active; AID 1907;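 note: 0% = vehicle and 100% = reference cytotoxic drug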
* hit, by the source's call; i = inactive; ? = inconclusive; / = no result shown. Most compounds without a hit are left out; they make up all but 2.2% or so of the library. Cut-off read from the data, not from the text of the source, unless noted: active = inhibition above about 22%; inactive = the rest.

SMILES	aSyn UTR inh	Ba/F3 V617F tox	KLF5 inhibitor	APP 5UTR inh	BaF3 tox	IEC-6 cytotox	IEC-6 cytotox cf
Cc1ccc(/C=N/NC(=O)c2ccc3c(c2)OCCO3)s1	-118	65*	-36	/	37*	34*	49*
CC(=O)Nc1ccc(NS(=O)(=O)c2cc(-c3cnc(C4CC4)o3)ccc2C)cc1	-7	/	-42	/	/	23*	24*
Cc1sc2ncnc(N3CCCC(C)C3)c2c1C (stereo unspecified)	34	4	9	4	6	4	/
Cc1ccc2nc(SCC(=O)Nc3cc(C)on3)c(C)cc2c1	-5	/	-12	/	/	17	/
O=C(NC12CC3CC(CC(C3)C1)C2)c1ccc([N+](=O)[O-])o1	-200	/	15	/	/	66*	25*
Cc1ccc(-n2ncc(C(=O)Nc3cc(Cl)cc(Cl)c3)c2C2CCNCC2)cc1C	93*	95*	52	79*	86*	98*	97*
O=C(N/N=C(\c1ccccc1)c1ccccn1)c1ccccc1Cl	68*	/	53	/	/	95*	58*
O=C(N/N=C/c1cccs1)c1ccc2ccccc2c1	-240	/	-55	/	/	29*	12
Cn1cc(CNCc2cn[nH]c2-c2ccc(F)cc2)c(-c2ccc3c(c2)OCCO3)n1	-14	4	-9	-15	14	6	/
O=C(NCCOc1ccccc1F)c1cc([N+](=O)[O-])ccc1N1CCOCC1	-36	/	43	/	/	49*	41*
Cc1ccc(NC(=O)C(=O)NCC2OCCc3ccccc32)cc1 (stereo unspecified)	-46	-2	-3	-6	4	0	/
COc1cc(C(=O)N/N=C/c2coc3ccccc3c2=O)cc(OC)c1OC	20	/	-40	/	/	70*	2
CC(=O)c1c2c3c(c(Br)ccc3n(C)c1=O)C(=O)c1ccccc1-2	-17	/	-19	/	/	44*	-4
COc1cc(/C=C/c2ccc3cccc(O)c3n2)cc(OC)c1OC	-24	/	0	/	/	30*	4
NNC(=O)c1[nH]c2ccc([N+](=O)[O-])cc2c1-c1ccccc1	-1	/	-3	/	/	91*	-3
CCOc1ccc(S(=O)(=O)N2CN3CCN(C3)C2)cc1	-8	/	-34	/	/	-2	/
COC(=O)c1[nH]c2c(c1C)C(=O)CC(c1ccc(OC)cc1)C2 (stereo unspecified)	-9	/	1	/	/	-4	/
CCCSc1cc(NCCOC(=O)CCC)c([N+](=O)[O-])c2nonc12	27	-3	0	11	4	-1	/
O=C(NCC(c1ccco1)N1CCOCC1)C1CCCCC1 (stereo unspecified)	-2	/	/	/	/	/	/
COc1ccc(-n2cnnc2SCC(=O)c2cc(C)n(Cc3cccs3)c2C)cc1	-3	2	-16	1	7	-2	/
CCOc1ccc2c(c1)OC(c1ccc(OC)cc1)(C(F)(F)F)NC2=O (stereo unspecified)	96*	78*	45	91*	77*	81*	55*
CCC(C)Nc1nc(C)nc2c1oc1ccccc12 (stereo unspecified)	5	-2	-9	/	1	2	/
COc1ccccc1S(=O)(=O)Cc1ccc(C(=O)NC2CC2)o1	-9	/	-65	/	/	1	/
CCN1CCc2c(sc(NC(=O)c3cc4ccccc4cc3OC)c2C(N)=O)C1	34	/	-20	/	/	27*	2
Cc1ccc(/C=C2\SC(=S)N(CC(=O)Nc3cccnc3)C2=O)cc1	17	0	2	-8	8	-3	/
SMILES	aSyn UTR inh	Ba/F3 V617F tox	KLF5 inhibitor	APP 5UTR inh	BaF3 tox	IEC-6 cytotox	IEC-6 cytotox cf
COc1ccccc1C(=O)N/C(=C\c1ccc(Br)cc1)C(=O)N1CCCC1	12	-2	6	/	0	-10	/
COc1ccc(C2=NOC(C(=O)NCc3cccs3)C2)cc1OC (stereo unspecified)	60	87*	41	/	76*	52*	51*
O=C(CNS(=O)(=O)c1ccc([N+](=O)[O-])cc1)N/N=C/c1ccc(O)cc1O	1	/	-10	/	/	5	/
Cc1csc(=O)n1CC(=O)OC(C)C(=O)Nc1cccc(Cl)c1 (stereo unspecified)	-10	/	/	/	/	/	/
Cc1ccc(C2NC(=O)c3ccccc3N2)s1 (stereo unspecified)	-168	83*	43	18	80*	73*	8
Cc1ccc(S(=O)(=O)N(CC(=O)N/N=C/c2ccccc2C(=O)O)c2cc(Cl)cc(Cl)c2)cc1	41	-6	-5	-11	0	-1	/
Cc1ccccc1OCC(=O)OCC(=O)NCC1CCCO1 (stereo unspecified)	-3	-1	0	35	4	-12	/
COc1cc(/C=N/Nc2nc(N3CCCC3)nc(N3CCCC3)n2)ccc1OCc1ccccc1F	-72	-2	4	/	2	7	/
O=C(N/N=C/c1ccco1)c1cc(-c2ccncc2)nc2ccccc12	-27	/	43	/	/	31*	-1
COc1cccc2c1O/C(=N\O)C(C(=O)Nc1ccc(C)cc1)C2 (stereo unspecified)	-31	/	24	/	/	52*	33*
CN(C)c1ccc(/C=C2/SC(=O)N(CCN=C3NS(=O)(=O)c4ccccc43)C2=O)cc1	-66	-2	-20	-35	4	-6	/
Cc1ccc(S(=O)(=O)Nc2cccc3cccnc23)c([N+](=O)[O-])c1	71*	/	-6	/	/	66*	47*
O=C(Nc1ccc(NC(=O)N2CCN(c3ccccc3O)CC2)cc1)N1CCN(c2ccccc2O)CC1	27	/	-16	/	/	1	/
O=C(N1CCCCC1)N1CCN(C(=O)N(c2ccccc2)c2ccccc2)CC1	1	1	-28	6	8	3	/
COc1cc(OC)cc(C(=O)N/N=C(\C)CC(=O)Nc2ccccn2)c1	-5	/	29	/	/	74*	6
COc1cc(/C=C/C(=O)c2ccc3c(c2)OCCO3)cc(Br)c1OCC(=O)N(C)C	i	/	43	/	/	24*	17
CCN(CC(=O)NCc1cccs1)c1ccc(S(=O)(=O)N2CCN(C)CC2)cn1	-4	-2	-30	/	2	-4	/
